Values joined by “and” are separate entries in the source; they are usually repeats but may differ in a detail not shown here. Equal entries are not always repeated. The whole screen tested about 5,500 compounds, of which about 2,000 (36%) were called active. Not shown: some 18% with an inconclusive outcome. Rule as the data show it: active = normalized growth mostly below about 0.91 (no sharp cut-off); inconclusive = no clear call, values can overlap the other calls; inactive = mostly above about 0.92. Some of the results follow. Where a structure was tested more than once in an assay, its records may differ in their call.
Assay: chemical genetic growth profiling, strain panel (AID 1159580);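 also: tested at 20 µM; growth read once vehicle control cultures reached saturation at 30 °C; 1 = growth at the plate median or of vehicle wells; lower values mean less growth of the strain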
Settings: S. cerevisiae deletion strains, growth OD

Measured: normalized growth

O=C1c2c(O)ccc(O)c2C(=O)c2c(NCCNCCO)ccc(NCCNCCO)c21
0.916 (inactive) and 0.755 (active): locus YJL095W, strain BCK1, stronger effect = lower value
1.03 (inactive) and 0.713 (active): locus YHR030C, strain SLT2, stronger effect = lower value
active: locus YAL021C, strain ccr4, stronger effect = lower value 0.499 | locus YAL026C, strain drs2, stronger effect = lower value 0.363 | locus YAL030W, strain snc1, stronger effect = lower value 0.839 | locus YBL061C, strain skt5, stronger effect = lower value 0.81 | locus YBR009C, strain hhf1, stronger effect = lower value 0.831 | locus YBR023C, strain chs3, stronger effect = lower value 0.868 | locus YBR231C, strain swc5, stronger effect = lower value 0.84 | locus YBR279W, strain paf1, stronger effect = lower value 0.669 | locus YCL011C, strain gbp2, stronger effect = lower value 0.894 | locus YCL016C, strain dcc1, stronger effect = lower value 0.385 | locus YCL061C, strain MRC1, stronger effect = lower value 0.868 | locus YCR088W, strain abp1, stronger effect = lower value 0.828 | locus YDL005C, strain med2, stronger effect = lower value 1.12 [resistant] | locus YDL192W, strain arf1, stronger effect = lower value 0.889 | locus YDR069C, strain doa4, stronger effect = lower value 0.684 | locus YDR137W, strain rgp1, stronger effect = lower value 0.572 | locus YDR159W, strain sac3, stronger effect = lower value 0.788 | locus YDR195W, strain ref2 0.764 | locus YDR297W, strain sur2, stronger effect = lower value 0.885 | locus YDR335W, strain msn5, stronger effect = lower value 0.821 | locus YDR388W, stronger effect = lower value 0.892 | locus YDR392W, strain spt3, stronger effect = lower value 1.28 [resistant] | locus YEL003W, strain gim4, stronger effect = lower value 0.878 | locus YEL037C, strain rad23, stronger effect = lower value 0.818 | locus YEL061C, strain CIN8 (second series), stronger effect = lower value 0.896 | locus YER015W, strain faa2, stronger effect = lower value 0.865 | locus YER016W, strain bim1, stronger effect = lower value 0.793 | locus YER111C, strain swi4, stronger effect = lower value 0.397 | locus YFR010W, strain ubp6, stronger effect = lower value 0.564 | locus YGL167C, strain pmr1, stronger effect = lower value 0.619 | locus YGL173C, strain kem1, stronger effect = lower value 0.57 | locus YGL240W, strain doc1, stronger effect = lower value 0.696 | locus YGL253W, strain hxk2, stronger effect = lower value 0.738 | locus YHR027C, strain rpn1, stronger effect = lower value 0.756 | locus YHR142W, strain chs7, stronger effect = lower value 0.582 | locus YJL092W, strain hpr5, stronger effect = lower value 0.609 | locus YJL095W, strain BCK1 (second series), stronger effect = lower value 0.482 | locus YJL115W, strain asf1, stronger effect = lower value 0.321 | locus YJL129C, strain trk1, stronger effect = lower value 0.306 | locus YJL164C, strain tpk1, stronger effect = lower value 0.735 | locus YJL166W, strain qcr8, stronger effect = lower value 0.858 | locus YJR043C, strain POL32, stronger effect = lower value 0.779
inactive: locus YAL040C, strain CLN3, stronger effect = lower value 1.06 | locus YBR021W, strain FUR4, stronger effect = lower value 0.941 | locus YBR171W, strain sec66, stronger effect = lower value 0.911 | locus YBR229C, strain ROT2, stronger effect = lower value 1.03 | locus YCL029C, strain bik1, stronger effect = lower value 1.01 | locus YCL061C, strain MRC1 (second series), stronger effect = lower value 0.983 | locus YCL069W, strain vba3, stronger effect = lower value 0.946 | locus YDL035C, strain GPR1, stronger effect = lower value 0.976 | locus YDL040C, strain nat1, stronger effect = lower value 1.03 | locus YDL074C, strain BRE1, stronger effect = lower value 0.897 | locus YDL101C, strain DUN1, stronger effect = lower value 1.01 | locus YDL134C, strain PPH21, stronger effect = lower value 0.977 | locus YDL185W, strain tfp1, stronger effect = lower value 0.943 | locus YDR001C, strain nth1, stronger effect = lower value 1.01 | locus YDR101C, strain arx1, stronger effect = lower value 1.04 | locus YDR150W, strain NUM1, stronger effect = lower value 0.993 | locus YDR162C, strain NBP2, stronger effect = lower value 0.921 | locus YDR318W, strain mcm21, stronger effect = lower value 0.982 | locus YDR334W, strain swr1, stronger effect = lower value 0.981 | locus YDR363W, strain ESC2, stronger effect = lower value 0.919 | locus YDR502C, strain sam2, stronger effect = lower value 0.983 | locus YEL061C, strain CIN8, stronger effect = lower value 1.02 | locus YER002W, strain NOP16, stronger effect = lower value 1.05 | locus YER110C, stronger effect = lower value 1.07 | locus YER155C, strain BEM2 (second series), stronger effect = lower value 0.965 | locus YER155C, strain BEM2, stronger effect = lower value 1.04 | locus YER167W, strain BCK2, stronger effect = lower value 0.96 | locus YGL078C, strain dbp3, stronger effect = lower value 0.942 | locus YGL086W, strain mad1, stronger effect = lower value 1.01 | locus YGL227W, strain vid30, stronger effect = lower value 1.08 | locus YGL248W, strain PDE1, stronger effect = lower value 1.02 | locus YGR078C, strain PAC10, stronger effect = lower value 1.01 and 1.07 | locus YGR135W, strain pre9, stronger effect = lower value 0.942 | locus YGR252W, strain gcn5, stronger effect = lower value 0.924 | locus YHR013C, strain ard1, stronger effect = lower value 0.878 | locus YHR079C, strain IRE1 (second series), stronger effect = lower value 1 | locus YHR079C, strain IRE1, stronger effect = lower value 0.951 | locus YHR094C, strain hxt1, stronger effect = lower value 1.05 | locus YHR129C, strain ARP1, stronger effect = lower value 1.02 | locus YHR200W, strain rpn10, stronger effect = lower value 0.985 | locus YIL066C, strain RNR3, stronger effect = lower value 0.992 | locus YIL073C, strain SPO22, stronger effect = lower value 0.917 | locus YIL125W, strain kgd1, stronger effect = lower value 0.986 | locus YIR030C, strain dcg1, stronger effect = lower value 1.02 | locus YJL134W, strain LCB3, stronger effect = lower value 1.04 | locus YJL154C, strain vps35, stronger effect = lower value 1.05 | locus YJL168C, strain set2, stronger effect = lower value 1.05 | locus YJL187C, strain SWE1 (second series), stronger effect = lower value 0.968 | locus YJL187C, strain SWE1, stronger effect = lower value 0.997
0.968 (inactive) and 0.9 (active): locus YAL013W, strain DEP1, stronger effect = lower value

— PubChem BioAssay AID1159580 (chemical genetic matrix, 2015)
